# Experimental data: article PMC7862700, “An all-to-all approach to the identification of sequence-specific readers for epigenetic DNA modifications on cytosine”
# Assays:
# Experiment in all cases: DAPPL (digital affinity profiling via proximity ligation, sequencing); 10 mM Tris-HCl pH 7.5, 50 mM NaCl, 1 mM DTT, 4% glycerol, room temperature, 30 min; GST-TFs on glutathione beads, 16-mer random dsDNA library, 0.1% formaldehyde crosslink after washing; high values mean tight binding
# [1] = molecular target: T1, FLI1 (Homo sapiens, UniProt Q01543 1-452); conditions: protein: recombinant; tags: N-terminal GST; dsDNA, one strand shown
# T1 sequence: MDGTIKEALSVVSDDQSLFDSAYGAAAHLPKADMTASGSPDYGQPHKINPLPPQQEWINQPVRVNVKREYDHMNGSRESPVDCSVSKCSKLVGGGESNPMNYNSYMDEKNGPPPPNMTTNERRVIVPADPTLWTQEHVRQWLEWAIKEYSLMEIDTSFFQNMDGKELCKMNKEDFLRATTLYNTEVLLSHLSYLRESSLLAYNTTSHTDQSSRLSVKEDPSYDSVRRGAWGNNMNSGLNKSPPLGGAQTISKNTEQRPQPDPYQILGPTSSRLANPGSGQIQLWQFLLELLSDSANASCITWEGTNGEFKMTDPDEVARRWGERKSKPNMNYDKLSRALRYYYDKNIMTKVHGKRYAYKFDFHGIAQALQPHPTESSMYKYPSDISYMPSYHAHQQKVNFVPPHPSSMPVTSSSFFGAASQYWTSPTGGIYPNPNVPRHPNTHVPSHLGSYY
# Method in brief: (§1)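 GST fusions of human transcription factors were expressed in yeast and captured with glutathione beads. Once given DNA barcodes and pooled alongside a tag-only sample, they were incubated for 30 min at room temperature with 200 nmole of a random double-stranded 16-mer DNA library in Tris/NaCl/DTT/glycerol buffer, then washed, crosslinked (0.1% formaldehyde), proximity-ligated, PCR-amplified and sequenced on an Illumina NextSeq500. The binding signal of each hexamer is its read frequency for a factor divided by its frequency for the tag-only sample.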
# [2] = molecular target: T2, ELK1 (Homo sapiens, UniProt P19419 1-428); conditions: protein: recombinant; tags: N-terminal GST; dsDNA, one strand shown
# T2 sequence: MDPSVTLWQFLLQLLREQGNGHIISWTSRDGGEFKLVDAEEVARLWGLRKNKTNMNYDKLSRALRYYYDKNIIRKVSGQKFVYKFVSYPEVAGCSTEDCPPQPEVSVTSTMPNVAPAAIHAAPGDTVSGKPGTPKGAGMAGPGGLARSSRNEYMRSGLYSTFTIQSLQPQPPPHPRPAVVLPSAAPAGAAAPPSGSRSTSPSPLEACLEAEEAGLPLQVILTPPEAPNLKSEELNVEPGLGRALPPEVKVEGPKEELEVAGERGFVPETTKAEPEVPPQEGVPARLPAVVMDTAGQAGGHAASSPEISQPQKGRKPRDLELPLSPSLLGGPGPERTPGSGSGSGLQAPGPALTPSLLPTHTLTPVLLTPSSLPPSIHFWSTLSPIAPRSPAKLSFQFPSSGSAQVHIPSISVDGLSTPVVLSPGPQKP
# Method in brief: as §1
# [3] = molecular target: T3, GABPA (Homo sapiens, UniProt Q06546 1-454); conditions: protein: recombinant; tags: N-terminal GST; dsDNA, one strand shown
# T3 sequence: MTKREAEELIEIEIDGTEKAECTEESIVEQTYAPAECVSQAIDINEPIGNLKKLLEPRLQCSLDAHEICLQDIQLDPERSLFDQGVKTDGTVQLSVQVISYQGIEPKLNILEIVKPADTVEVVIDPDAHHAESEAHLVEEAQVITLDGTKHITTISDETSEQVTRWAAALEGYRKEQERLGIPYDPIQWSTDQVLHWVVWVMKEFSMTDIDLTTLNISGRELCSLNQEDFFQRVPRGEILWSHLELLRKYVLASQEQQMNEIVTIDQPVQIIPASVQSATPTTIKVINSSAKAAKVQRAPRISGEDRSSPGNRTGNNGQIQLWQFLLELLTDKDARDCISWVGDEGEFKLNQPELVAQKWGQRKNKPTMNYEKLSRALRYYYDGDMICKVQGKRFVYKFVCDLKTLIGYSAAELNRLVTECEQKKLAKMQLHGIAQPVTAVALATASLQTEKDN
# Method in brief: as §1
# [4] = molecular target: T4, ERG (Homo sapiens, UniProt P11308 1-479); conditions: protein: recombinant; tags: N-terminal GST; dsDNA, one strand shown
# T4 sequence: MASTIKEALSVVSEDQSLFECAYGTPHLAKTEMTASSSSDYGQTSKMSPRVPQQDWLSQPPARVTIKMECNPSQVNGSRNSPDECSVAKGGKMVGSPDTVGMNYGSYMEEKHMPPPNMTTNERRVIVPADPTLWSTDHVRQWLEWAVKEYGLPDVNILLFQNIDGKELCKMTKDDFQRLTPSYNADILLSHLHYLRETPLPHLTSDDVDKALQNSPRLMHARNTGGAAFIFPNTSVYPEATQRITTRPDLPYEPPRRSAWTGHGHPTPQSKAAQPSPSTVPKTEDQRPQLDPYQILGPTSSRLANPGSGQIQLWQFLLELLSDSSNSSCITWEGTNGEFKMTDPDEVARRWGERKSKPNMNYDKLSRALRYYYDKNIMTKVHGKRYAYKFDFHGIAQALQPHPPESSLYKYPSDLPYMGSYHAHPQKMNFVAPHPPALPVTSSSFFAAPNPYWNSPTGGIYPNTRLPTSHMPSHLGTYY
# Method in brief: as §1
# [5] = molecular target: ELF1 (Homo sapiens, UniProt P32519 1-619); conditions: protein: recombinant; tags: N-terminal GST; dsDNA, one strand shown
# Method in brief: as §1
# [6] = molecular target: T5, EHF (Homo sapiens, UniProt Q9NZC4 1-300); conditions: protein: recombinant; tags: N-terminal GST; dsDNA, one strand shown
# T5 sequence: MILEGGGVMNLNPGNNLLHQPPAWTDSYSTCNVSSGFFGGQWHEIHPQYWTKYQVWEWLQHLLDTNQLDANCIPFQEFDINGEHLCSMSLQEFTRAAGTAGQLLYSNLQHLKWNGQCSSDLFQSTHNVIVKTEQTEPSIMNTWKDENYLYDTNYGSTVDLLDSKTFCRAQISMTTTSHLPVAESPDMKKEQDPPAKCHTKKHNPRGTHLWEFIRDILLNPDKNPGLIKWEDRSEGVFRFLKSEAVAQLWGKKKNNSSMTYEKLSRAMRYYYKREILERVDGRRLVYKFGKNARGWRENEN
# Method in brief: as §1
# [7] = molecular target: SPI1 (Homo sapiens, UniProt P17947 1-270); conditions: protein: recombinant; tags: N-terminal GST; dsDNA, one strand shown
# Method in brief: as §1
# [8] = molecular target: SPIB (Homo sapiens, UniProt Q01892 1-262); conditions: protein: recombinant; tags: N-terminal GST; dsDNA, one strand shown
# Method in brief: as §1
# [9] = molecular target: T6, ELK3 (Homo sapiens, UniProt P41970 1-407); conditions: protein: recombinant; tags: N-terminal GST; dsDNA, one strand shown
# T6 sequence: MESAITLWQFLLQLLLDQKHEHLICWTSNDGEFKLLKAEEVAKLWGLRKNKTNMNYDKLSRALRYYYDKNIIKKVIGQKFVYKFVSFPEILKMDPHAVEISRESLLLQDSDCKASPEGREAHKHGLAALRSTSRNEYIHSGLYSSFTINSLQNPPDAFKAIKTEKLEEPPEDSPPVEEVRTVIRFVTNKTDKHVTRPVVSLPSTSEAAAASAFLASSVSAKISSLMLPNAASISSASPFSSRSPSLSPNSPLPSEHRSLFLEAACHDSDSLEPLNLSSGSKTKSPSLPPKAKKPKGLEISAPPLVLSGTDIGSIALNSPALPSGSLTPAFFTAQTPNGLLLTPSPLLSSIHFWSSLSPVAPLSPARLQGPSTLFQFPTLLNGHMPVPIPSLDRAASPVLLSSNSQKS
# Method in brief: as §1
# [10] = molecular target: T7, FEV (Homo sapiens, UniProt Q99581 1-238); conditions: protein: recombinant; tags: N-terminal GST; dsDNA, one strand shown
# T7 sequence: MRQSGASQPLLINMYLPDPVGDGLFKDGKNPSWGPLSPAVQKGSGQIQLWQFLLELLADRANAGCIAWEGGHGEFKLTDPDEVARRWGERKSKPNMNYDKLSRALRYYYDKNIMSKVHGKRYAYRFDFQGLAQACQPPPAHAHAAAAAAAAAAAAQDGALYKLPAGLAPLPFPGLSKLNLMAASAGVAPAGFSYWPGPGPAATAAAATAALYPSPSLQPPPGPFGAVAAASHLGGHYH
# Method in brief: as §1
# [11] = molecular target: ETV5 (Homo sapiens, UniProt P41161 1-510); conditions: protein: recombinant; tags: N-terminal GST; dsDNA, one strand shown
# Method in brief: as §1
# [12] = molecular target: HSF1 (Homo sapiens, UniProt Q00613 1-529); conditions: protein: recombinant; tags: N-terminal GST; chain copies: 3; dsDNA, one strand shown
# Method in brief: as §1
# [13] = molecular target: T8, SPIC (Homo sapiens, UniProt Q8N5J4 1-248); conditions: protein: recombinant; tags: N-terminal GST; dsDNA, one strand shown
# T8 sequence: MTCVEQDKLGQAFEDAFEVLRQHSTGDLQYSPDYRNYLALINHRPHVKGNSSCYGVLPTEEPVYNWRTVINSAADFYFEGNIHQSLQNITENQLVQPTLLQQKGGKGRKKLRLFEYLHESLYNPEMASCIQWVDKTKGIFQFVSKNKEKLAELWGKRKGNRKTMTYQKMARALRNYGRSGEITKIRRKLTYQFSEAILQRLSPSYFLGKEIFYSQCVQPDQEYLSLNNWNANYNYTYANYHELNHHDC
# Method in brief: as §1
# [14] = molecular target: ELF4 (Homo sapiens, UniProt Q99607 1-663); conditions: protein: recombinant; tags: N-terminal GST; dsDNA, one strand shown
# Method in brief: as §1
# [15] = molecular target: T9, ELK4 (Homo sapiens, UniProt P28324-2 1-405); conditions: protein: recombinant; tags: N-terminal GST; dsDNA, one strand shown
# T9 sequence: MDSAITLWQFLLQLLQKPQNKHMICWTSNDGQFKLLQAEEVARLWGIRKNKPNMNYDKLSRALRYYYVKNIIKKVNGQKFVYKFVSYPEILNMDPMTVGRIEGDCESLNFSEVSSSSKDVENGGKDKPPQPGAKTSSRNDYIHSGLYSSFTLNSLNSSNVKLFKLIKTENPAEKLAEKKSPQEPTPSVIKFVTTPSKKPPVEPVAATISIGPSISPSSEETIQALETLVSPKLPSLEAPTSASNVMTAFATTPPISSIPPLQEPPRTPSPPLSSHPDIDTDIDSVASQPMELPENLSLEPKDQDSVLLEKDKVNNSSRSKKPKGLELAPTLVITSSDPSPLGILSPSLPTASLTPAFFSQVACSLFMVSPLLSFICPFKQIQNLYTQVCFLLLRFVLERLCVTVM
# Method in brief: as §1
# [16] = molecular target: T10, ETV2 (Homo sapiens, UniProt O00321 1-342); conditions: protein: recombinant; tags: N-terminal GST; dsDNA, one strand shown
# T10 sequence: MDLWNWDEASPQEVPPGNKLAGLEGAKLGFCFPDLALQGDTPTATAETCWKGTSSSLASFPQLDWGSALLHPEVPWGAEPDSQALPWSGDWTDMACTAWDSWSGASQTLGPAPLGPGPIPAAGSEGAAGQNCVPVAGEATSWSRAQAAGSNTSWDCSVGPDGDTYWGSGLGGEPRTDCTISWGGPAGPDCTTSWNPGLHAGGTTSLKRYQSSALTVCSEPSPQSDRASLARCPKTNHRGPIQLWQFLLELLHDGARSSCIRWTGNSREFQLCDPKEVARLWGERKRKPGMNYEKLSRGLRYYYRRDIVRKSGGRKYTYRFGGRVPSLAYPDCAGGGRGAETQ
# Method in brief: as §1
# [17] = molecular target: T11, ELF3 (Homo sapiens, UniProt P78545 1-371); conditions: protein: recombinant; tags: N-terminal GST; dsDNA, one strand shown
# T11 sequence: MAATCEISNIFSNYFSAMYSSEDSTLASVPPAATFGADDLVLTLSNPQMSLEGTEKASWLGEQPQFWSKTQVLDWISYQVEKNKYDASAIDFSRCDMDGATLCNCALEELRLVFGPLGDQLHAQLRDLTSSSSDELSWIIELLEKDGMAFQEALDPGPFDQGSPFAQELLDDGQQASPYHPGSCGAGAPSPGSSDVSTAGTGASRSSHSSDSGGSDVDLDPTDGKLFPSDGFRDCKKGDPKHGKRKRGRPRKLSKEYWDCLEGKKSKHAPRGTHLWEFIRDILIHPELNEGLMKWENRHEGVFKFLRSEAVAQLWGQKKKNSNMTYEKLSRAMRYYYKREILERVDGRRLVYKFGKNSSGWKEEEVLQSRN
# Method in brief: as §1
# [18] = molecular target: CRX (Homo sapiens, UniProt O43186 1-299); conditions: protein: recombinant; tags: N-terminal GST; dsDNA, one strand shown
# Method in brief: as §1
# [19] = molecular target: ETV1 (Homo sapiens, UniProt P50549 1-477); conditions: protein: recombinant; tags: N-terminal GST; dsDNA, one strand shown
# Method in brief: as §1
# Sequence of SPIB (Q01892 whole entry): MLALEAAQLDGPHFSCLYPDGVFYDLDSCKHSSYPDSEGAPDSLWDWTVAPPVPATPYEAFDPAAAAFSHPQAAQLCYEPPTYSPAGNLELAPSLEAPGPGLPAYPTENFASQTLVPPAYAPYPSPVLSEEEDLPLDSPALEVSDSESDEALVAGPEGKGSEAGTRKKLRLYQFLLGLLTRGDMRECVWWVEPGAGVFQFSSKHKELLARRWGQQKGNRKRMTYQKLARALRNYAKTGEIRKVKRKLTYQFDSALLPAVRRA
# Sequence of CRX (O43186 whole entry): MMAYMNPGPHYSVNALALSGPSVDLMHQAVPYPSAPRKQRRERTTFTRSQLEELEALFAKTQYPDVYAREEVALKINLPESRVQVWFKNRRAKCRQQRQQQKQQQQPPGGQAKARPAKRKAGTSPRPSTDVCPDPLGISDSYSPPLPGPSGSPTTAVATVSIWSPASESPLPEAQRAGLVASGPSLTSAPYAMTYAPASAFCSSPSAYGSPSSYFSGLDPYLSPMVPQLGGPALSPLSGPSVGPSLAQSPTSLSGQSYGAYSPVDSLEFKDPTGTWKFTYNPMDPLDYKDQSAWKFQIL
# Sequence of ETV1 (P50549 whole entry): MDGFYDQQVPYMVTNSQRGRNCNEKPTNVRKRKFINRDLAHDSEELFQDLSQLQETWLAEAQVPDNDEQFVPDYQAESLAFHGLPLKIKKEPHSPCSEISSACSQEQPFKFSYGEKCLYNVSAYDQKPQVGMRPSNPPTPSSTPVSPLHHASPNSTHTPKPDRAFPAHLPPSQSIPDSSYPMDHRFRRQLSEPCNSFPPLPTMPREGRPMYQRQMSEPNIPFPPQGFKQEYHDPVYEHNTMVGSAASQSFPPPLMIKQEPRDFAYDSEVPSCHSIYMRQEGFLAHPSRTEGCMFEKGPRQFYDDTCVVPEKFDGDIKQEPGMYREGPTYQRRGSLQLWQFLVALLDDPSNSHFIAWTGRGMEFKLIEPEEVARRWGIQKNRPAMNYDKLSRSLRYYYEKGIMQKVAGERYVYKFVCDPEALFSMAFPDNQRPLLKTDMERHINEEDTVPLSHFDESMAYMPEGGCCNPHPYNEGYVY
# Sequence of ELF4 (Q99607 whole entry): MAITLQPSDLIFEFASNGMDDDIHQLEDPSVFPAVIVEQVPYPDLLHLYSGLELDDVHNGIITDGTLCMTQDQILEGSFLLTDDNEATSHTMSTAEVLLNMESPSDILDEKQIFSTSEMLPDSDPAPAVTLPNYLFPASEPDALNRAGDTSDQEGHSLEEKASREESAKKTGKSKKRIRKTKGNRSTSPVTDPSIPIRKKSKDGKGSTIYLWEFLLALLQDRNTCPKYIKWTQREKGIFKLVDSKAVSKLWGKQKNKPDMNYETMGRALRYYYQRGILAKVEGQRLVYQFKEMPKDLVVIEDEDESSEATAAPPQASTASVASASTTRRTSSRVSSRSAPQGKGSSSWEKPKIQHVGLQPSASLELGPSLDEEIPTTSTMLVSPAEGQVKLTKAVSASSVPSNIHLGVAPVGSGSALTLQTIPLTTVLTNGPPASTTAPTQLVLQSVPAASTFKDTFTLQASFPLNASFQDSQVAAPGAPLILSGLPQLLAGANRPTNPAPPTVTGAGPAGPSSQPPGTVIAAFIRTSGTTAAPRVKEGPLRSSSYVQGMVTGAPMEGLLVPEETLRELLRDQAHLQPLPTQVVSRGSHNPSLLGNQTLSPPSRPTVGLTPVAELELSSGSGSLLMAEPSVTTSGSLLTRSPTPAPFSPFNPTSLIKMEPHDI
# Sequence of ETV5 (P41161 whole entry): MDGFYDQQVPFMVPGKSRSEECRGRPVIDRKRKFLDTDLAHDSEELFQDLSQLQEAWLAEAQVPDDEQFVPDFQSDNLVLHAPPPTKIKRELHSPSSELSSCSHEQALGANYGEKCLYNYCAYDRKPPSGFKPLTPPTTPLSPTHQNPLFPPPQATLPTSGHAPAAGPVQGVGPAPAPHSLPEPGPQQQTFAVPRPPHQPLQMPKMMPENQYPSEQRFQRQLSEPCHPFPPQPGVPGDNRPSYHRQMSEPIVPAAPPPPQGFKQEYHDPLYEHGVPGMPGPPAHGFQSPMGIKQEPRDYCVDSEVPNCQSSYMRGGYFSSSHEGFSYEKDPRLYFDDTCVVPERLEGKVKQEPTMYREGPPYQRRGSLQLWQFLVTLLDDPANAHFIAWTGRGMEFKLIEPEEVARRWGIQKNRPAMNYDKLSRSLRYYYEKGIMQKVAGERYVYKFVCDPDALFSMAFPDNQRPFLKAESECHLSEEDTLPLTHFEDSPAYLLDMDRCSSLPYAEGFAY
# Sequence of HSF1 (Q00613 whole entry): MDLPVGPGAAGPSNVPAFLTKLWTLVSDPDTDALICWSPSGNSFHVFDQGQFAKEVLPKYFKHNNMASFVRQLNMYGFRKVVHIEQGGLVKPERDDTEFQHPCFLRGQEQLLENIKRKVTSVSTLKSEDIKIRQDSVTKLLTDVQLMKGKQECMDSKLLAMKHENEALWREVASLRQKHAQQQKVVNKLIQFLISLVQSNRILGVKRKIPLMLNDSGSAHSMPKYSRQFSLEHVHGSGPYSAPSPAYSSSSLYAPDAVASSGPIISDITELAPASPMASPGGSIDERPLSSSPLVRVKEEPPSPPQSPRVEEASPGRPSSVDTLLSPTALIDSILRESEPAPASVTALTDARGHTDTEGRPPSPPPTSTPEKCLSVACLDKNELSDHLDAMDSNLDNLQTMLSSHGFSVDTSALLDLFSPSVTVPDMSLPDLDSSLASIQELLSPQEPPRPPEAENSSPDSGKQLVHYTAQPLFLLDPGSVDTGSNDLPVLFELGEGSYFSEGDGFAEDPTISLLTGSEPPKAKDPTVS
# Sequence of ELF1 (P32519 whole entry): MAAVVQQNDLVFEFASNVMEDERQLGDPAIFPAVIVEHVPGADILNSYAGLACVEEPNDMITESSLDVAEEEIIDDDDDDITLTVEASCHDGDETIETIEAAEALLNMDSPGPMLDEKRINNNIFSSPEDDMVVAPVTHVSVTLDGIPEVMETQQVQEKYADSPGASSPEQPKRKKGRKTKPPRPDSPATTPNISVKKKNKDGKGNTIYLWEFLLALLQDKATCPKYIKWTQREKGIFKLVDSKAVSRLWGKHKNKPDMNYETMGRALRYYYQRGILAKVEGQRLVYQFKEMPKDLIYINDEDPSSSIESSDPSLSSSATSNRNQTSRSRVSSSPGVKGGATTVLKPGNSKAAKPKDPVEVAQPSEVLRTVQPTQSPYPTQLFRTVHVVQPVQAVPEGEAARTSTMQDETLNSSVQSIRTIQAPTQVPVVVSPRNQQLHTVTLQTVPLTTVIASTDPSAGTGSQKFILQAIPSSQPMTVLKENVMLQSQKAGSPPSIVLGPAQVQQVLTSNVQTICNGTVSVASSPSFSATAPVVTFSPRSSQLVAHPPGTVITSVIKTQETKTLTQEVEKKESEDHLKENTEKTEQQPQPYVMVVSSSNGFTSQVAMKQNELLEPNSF
sequence,measurement,setting,value
CTTACA,binding signal,[1],"1.28 fold enrichment (6-mer frequency, TF over GST control)"
same,binding signal,[2],"1.3 fold enrichment (6-mer frequency, TF over GST control)"
same,binding signal,[3],"1.32 fold enrichment (6-mer frequency, TF over GST control)"
same,binding signal,[4],"1.21 fold enrichment (6-mer frequency, TF over GST control)"
same,binding signal,[5],"1.24 fold enrichment (6-mer frequency, TF over GST control)"
same,binding signal,[6],"1.33 fold enrichment (6-mer frequency, TF over GST control)"
same,binding signal,[7],"1.22 fold enrichment (6-mer frequency, TF over GST control)"
same,binding signal,[8],"1.21 fold enrichment (6-mer frequency, TF over GST control)"
same,binding signal,[9],"1.24 fold enrichment (6-mer frequency, TF over GST control)"
same,binding signal,[10],"1.18 fold enrichment (6-mer frequency, TF over GST control)"
same,binding signal,[11],"1.31 fold enrichment (6-mer frequency, TF over GST control)"
same,binding signal,[12],"1.31 fold enrichment (6-mer frequency, TF over GST control)"
same,binding signal,[13],"1.27 fold enrichment (6-mer frequency, TF over GST control)"
same,binding signal,[14],"1.25 fold enrichment (6-mer frequency, TF over GST control)"
same,binding signal,[15],"1.3 fold enrichment (6-mer frequency, TF over GST control)"
same,binding signal,[16],"1.28 fold enrichment (6-mer frequency, TF over GST control)"
same,binding signal,[17],"1.41 fold enrichment (6-mer frequency, TF over GST control)"
same,binding signal,[18],"1.6 fold enrichment (6-mer frequency, TF over GST control)"
same,binding signal,[19],"1.24 fold enrichment (6-mer frequency, TF over GST control)"
